Structures can show the parent of a compound that is named as a salt.
System: MOLM14
Assay: cell viability relative to vehicle control; higher = less cytotoxic
Details: 10 µM; SRSF2 genotype: SRSF2 P95H/wt
Outline: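 Screening covered the Selleck bioactive, kinase and epigenetic probe libraries, less identity-inconsistent compounds, on CRISPR-edited mutant clones and isogenic wild-type clones of four leukaemia lines. Cells, at 2000 per well in 50 µL medium, received a single 10 µM acoustically dispensed dose. After 48 h the supernatant was removed and CellTiter-Glo luminescence was read. Viability was analysed in Genedata Screener as percent of the on-plate vehicle control.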

**Q.** With `CCOC(=O)Nc1ccc(NCc2ccc(F)cc2)cc1N` [Retigabine 2HCl] as the molecule, how does the cell viability read?
**A.** 105%

**Q.** For `Cn1c(COP(=O)(NCCBr)NCCBr)cnc1[N+](=O)[O-]`, which cell viability is on record?
**A.** 29.1%

**Q.** How did the cell viability turn out when `NC(=O)CN1CCCC1=O` [Piracetam] was run?
**A.** 99.6%

**Q.** Which cell viability does the source give for `CC(C)c1ccc2c(c1O)CC[C@H]1C3=C(CC[C@]21C)C(=O)OC3` [Triptophenolide] here?
**A.** 99.4%

**Q.** How did the cell viability turn out when `C#C[C@]1(O)C=C[C@H]2[C@@H]3CCC4=CC(=O)CC[C@@H]4[C@H]3CC[C@@]21CC` [Gestodene] was run?
**A.** 94.2%

**Q.** How did the cell viability turn out when `Cc1cccc(Cc2c[nH]cn2)c1C` [Detomidine HCl] was run?
**A.** 105%

**Q.** With `CCCN1C[C@H](CSC)C[C@@H]2c3cccc4[nH]cc(c34)C[C@H]21` [Pergolide mesylate] as the molecule, how does the cell viability read?
**A.** 69.6%

**Q.** With `O=c1ccc2ccc3occc3c2o1` [Isopsoralen] as the molecule, how does the cell viability read?
**A.** 108%

**Q.** Which cell viability does the source give for `CNCC(O)c1ccc(O)cc1` (stereo not given) [Synephrine (Oxedrine)] here?
**A.** 97.4%

**Q.** Which cell viability does the source give for `CCO[C@H]1O[C@@H]2O[C@@]3(C)CC[C@H]4[C@H](C)CC[C@@H]([C@H]1C)[C@@]24OO3` [Arteether] here?
**A.** 69.8%

**Q.** For `C[C@](O)(COc1ccc(C#N)cc1)C(=O)Nc1ccc(C#N)c(C(F)(F)F)c1`, which cell viability is on record?
**A.** 94%

**Q.** How did the cell viability turn out when `CCN(CC)CCOC(=O)C(O)(c1ccccc1)c1ccccc1` [Benactyzine hydrochloride] was run?
**A.** 92.6%

**Q.** `C[N+]1(C)CCCC(OC(=O)C(O)(c2ccccc2)c2ccccc2)C1` (stereo not given) [mepenzolate bromide] was tested. Which cell viability did it give?
**A.** 104%

**Q.** How did the cell viability turn out when `Cc1ccccc1-n1c(Cn2ncc3c(N)ncnc32)nc2cccc(C)c2c1=O` was run?
**A.** 81.9%

**Q.** Which cell viability does the source give for `C=CC[C@]1(O)CC[C@H]2[C@@H]3CCC4=CC(=O)CCC4=C3C=C[C@@]21C` [Altrenogest] here?
**A.** 99.8%

**Q.** `CN1C2CCC1CC(O)C2` (stereo not given) [Tropine] was tested. Which cell viability did it give?
**A.** 99.5%

**Q.** How did the cell viability turn out when `Cc1ccccc1-n1c(CF)nc2ccc(N)cc2c1=O` [Afloqualone] was run?
**A.** 93.2%

**Q.** With `CNCC(=O)c1ccc(O)c(O)c1` [Adrenalone HCl] as the molecule, how does the cell viability read?
**A.** 88.6%

**Q.** `CC(=O)O[C@H]1C(=O)[C@@]2(C)[C@H]([C@H](OC(=O)c3ccccc3)[C@]3(O)C[C@H](O)C(C)=C1C3(C)C)[C@]1(OC(C)=O)CO[C@@H]1C[C@@H]2O` was tested. Which cell viability did it give?
**A.** 104%

**Q.** For `Nc1ncnc2c1ccn2[C@@H]1O[C@H]([C@H](O)c2ccccc2)[C@@H](O)[C@H]1O`, which cell viability is on record?
**A.** 77.1%

**Q.** With `CN1CCCCC1Cn1cc(C(=O)c2cc([N+](=O)[O-])ccc2I)c2ccccc21` (stereo not given) as the molecule, how does the cell viability read?
**A.** 3.13%

**Q.** Which cell viability does the source give for `CC(=O)Nc1ccc(Cc2ccc(NC(C)=O)cc2)cc1` here?
**A.** 106%

**Q.** For `NC(=O)CN1CC(c2ccccc2)CC1=O` (stereo not given) [Phenylpiracetam], which cell viability is on record?
**A.** 99.8%

**Q.** With `CC(C)c1ccc(CO)cc1` [4-Isopropylbenzyl Alcohol] as the molecule, how does the cell viability read?
**A.** 102%

**Q.** For `O=C(c1ccccc1O)c1[nH]c(Cl)c(Cl)c1-n1c(C(=O)c2ccccc2O)cc(Cl)c1Cl` [Marinopyrrole A (Maritoclax)], which cell viability is on record?
**A.** 13.5%

**Q.** `CCN1CCN(C(=O)Cc2ccc(Nc3ncc(F)c(Nc4ccc(C(=O)Nc5ccccc5Cl)cc4)n3)cc2)CC1` [Aurora A Inhibitor I] was tested. Which cell viability did it give?
**A.** 0.41%

**Q.** For `C=C[C@H]1CN2CC[C@H]1C[C@H]2[C@H](O)c1ccnc2ccccc12` [Cinchonidine], which cell viability is on record?
**A.** 85.7%

**Q.** Which cell viability does the source give for `O=c1ccc2cc(O[C@@H]3O[C@H](CO)[C@@H](O)[C@H](O)[C@H]3O)c(O)cc2o1` [Aesculin (Esculin)] here?
**A.** 101%

**Q.** How did the cell viability turn out when `C[N+](C)(C)CCCCCCCCCC[N+](C)(C)C` [Decamethonium Bromide] was run?
**A.** 102%

**Q.** With `CC[C@H]1CN2CC[C@H]1C[C@H]2[C@H](O)c1ccnc2ccc(OC)cc12` [Hydroquinine] as the molecule, how does the cell viability read?
**A.** 87.8%

**Q.** Which cell viability does the source give for `O=C(O)CCCCCCCCCO` [10-Hydroxydecanoic acid] here?
**A.** 97.9%

**Q.** `COC1=CC23CCN(C)C(Cc4ccc(OC)c(O)c42)C3=CC1=O` (stereo not given) [Sinoacutine] was tested. Which cell viability did it give?
**A.** 108%

**Q.** How did the cell viability turn out when `COc1ccc(C(=O)N2CCCC2=O)cc1` [Aniracetam] was run?
**A.** 110%

**Q.** `CC(C)=CCCC(C)(O)C1CCC2(C)C1C(O)CC1C3(C)CCC(OC4OC(CO)C(O)C(O)C4O)C(C)(C)C3CCC12C` [(20R)Ginsenoside Rh2] was tested. Which cell viability did it give?
**A.** 102%

**Q.** How did the cell viability turn out when `c1cc2c(cc1[C@H]1OC[C@H]3[C@@H]1CO[C@H]3c1ccc3c(c1)OCO3)OCO2` [Asarinin] was run?
**A.** 100%

Same assay, conditions: 10 µM; SRSF2 genotype: SRSF2 wt/wt

**Q.** With `CCOC(=O)Nc1ccc(NCc2ccc(F)cc2)cc1N` [Retigabine 2HCl] as the molecule, how does the cell viability read?
**A.** 102%

**Q.** With `Cn1c(COP(=O)(NCCBr)NCCBr)cnc1[N+](=O)[O-]` as the molecule, how does the cell viability read?
**A.** 12.8%

**Q.** For `NC(=O)CN1CCCC1=O` [Piracetam], which cell viability is on record?
**A.** 105%

**Q.** With `CC(C)c1ccc2c(c1O)CC[C@H]1C3=C(CC[C@]21C)C(=O)OC3` [Triptophenolide] as the molecule, how does the cell viability read?
**A.** 92%

**Q.** How did the cell viability turn out when `C#C[C@]1(O)C=C[C@H]2[C@@H]3CCC4=CC(=O)CC[C@@H]4[C@H]3CC[C@@]21CC` [Gestodene] was run?
**A.** 97.1%

**Q.** With `Cc1cccc(Cc2c[nH]cn2)c1C` [Detomidine HCl] as the molecule, how does the cell viability read?
**A.** 106%

**Q.** With `CCCN1C[C@H](CSC)C[C@@H]2c3cccc4[nH]cc(c34)C[C@H]21` [Pergolide mesylate] as the molecule, how does the cell viability read?
**A.** 83.5%

**Q.** `O=c1ccc2ccc3occc3c2o1` [Isopsoralen] was tested. Which cell viability did it give?
**A.** 110%

**Q.** With `CNCC(O)c1ccc(O)cc1` (stereo not given) [Synephrine (Oxedrine)] as the molecule, how does the cell viability read?
**A.** 101%

**Q.** `CCO[C@H]1O[C@@H]2O[C@@]3(C)CC[C@H]4[C@H](C)CC[C@@H]([C@H]1C)[C@@]24OO3` [Arteether] was tested. Which cell viability did it give?
**A.** 45.7%

**Q.** With `C[C@](O)(COc1ccc(C#N)cc1)C(=O)Nc1ccc(C#N)c(C(F)(F)F)c1` as the molecule, how does the cell viability read?
**A.** 96.7%

**Q.** For `CCN(CC)CCOC(=O)C(O)(c1ccccc1)c1ccccc1` [Benactyzine hydrochloride], which cell viability is on record?
**A.** 94.4%

**Q.** How did the cell viability turn out when `C[N+]1(C)CCCC(OC(=O)C(O)(c2ccccc2)c2ccccc2)C1` (stereo not given) [mepenzolate bromide] was run?
**A.** 104%

**Q.** For `Cc1ccccc1-n1c(Cn2ncc3c(N)ncnc32)nc2cccc(C)c2c1=O`, which cell viability is on record?
**A.** 81.3%

**Q.** For `C=CC[C@]1(O)CC[C@H]2[C@@H]3CCC4=CC(=O)CCC4=C3C=C[C@@]21C` [Altrenogest], which cell viability is on record?
**A.** 107%

**Q.** How did the cell viability turn out when `CN1C2CCC1CC(O)C2` (stereo not given) [Tropine] was run?
**A.** 103%

**Q.** For `Cc1ccccc1-n1c(CF)nc2ccc(N)cc2c1=O` [Afloqualone], which cell viability is on record?
**A.** 96.2%

**Q.** Which cell viability does the source give for `CNCC(=O)c1ccc(O)c(O)c1` [Adrenalone HCl] here?
**A.** 94%

**Q.** How did the cell viability turn out when `CC(=O)O[C@H]1C(=O)[C@@]2(C)[C@H]([C@H](OC(=O)c3ccccc3)[C@]3(O)C[C@H](O)C(C)=C1C3(C)C)[C@]1(OC(C)=O)CO[C@@H]1C[C@@H]2O` was run?
**A.** 102%

**Q.** `Nc1ncnc2c1ccn2[C@@H]1O[C@H]([C@H](O)c2ccccc2)[C@@H](O)[C@H]1O` was tested. Which cell viability did it give?
**A.** 89.3%

**Q.** `CN1CCCCC1Cn1cc(C(=O)c2cc([N+](=O)[O-])ccc2I)c2ccccc21` (stereo not given) was tested. Which cell viability did it give?
**A.** 2.06%

**Q.** Which cell viability does the source give for `CC(=O)Nc1ccc(Cc2ccc(NC(C)=O)cc2)cc1` here?
**A.** 104%

**Q.** How did the cell viability turn out when `NC(=O)CN1CC(c2ccccc2)CC1=O` (stereo not given) [Phenylpiracetam] was run?
**A.** 98.1%

**Q.** Which cell viability does the source give for `CC(C)c1ccc(CO)cc1` [4-Isopropylbenzyl Alcohol] here?
**A.** 105%

**Q.** Which cell viability does the source give for `O=C(c1ccccc1O)c1[nH]c(Cl)c(Cl)c1-n1c(C(=O)c2ccccc2O)cc(Cl)c1Cl` [Marinopyrrole A (Maritoclax)] here?
**A.** 12.8%

**Q.** How did the cell viability turn out when `CCN1CCN(C(=O)Cc2ccc(Nc3ncc(F)c(Nc4ccc(C(=O)Nc5ccccc5Cl)cc4)n3)cc2)CC1` [Aurora A Inhibitor I] was run?
**A.** 0.49%

**Q.** With `C=C[C@H]1CN2CC[C@H]1C[C@H]2[C@H](O)c1ccnc2ccccc12` [Cinchonidine] as the molecule, how does the cell viability read?
**A.** 97.8%

**Q.** `O=c1ccc2cc(O[C@@H]3O[C@H](CO)[C@@H](O)[C@H](O)[C@H]3O)c(O)cc2o1` [Aesculin (Esculin)] was tested. Which cell viability did it give?
**A.** 99.7%

**Q.** For `C[N+](C)(C)CCCCCCCCCC[N+](C)(C)C` [Decamethonium Bromide], which cell viability is on record?
**A.** 101%

**Q.** For `CC[C@H]1CN2CC[C@H]1C[C@H]2[C@H](O)c1ccnc2ccc(OC)cc12` [Hydroquinine], which cell viability is on record?
**A.** 106%

**Q.** With `O=C(O)CCCCCCCCCO` [10-Hydroxydecanoic acid] as the molecule, how does the cell viability read?
**A.** 99.3%

**Q.** For `COC1=CC23CCN(C)C(Cc4ccc(OC)c(O)c42)C3=CC1=O` (stereo not given) [Sinoacutine], which cell viability is on record?
**A.** 103%

**Q.** `COc1ccc(C(=O)N2CCCC2=O)cc1` [Aniracetam] was tested. Which cell viability did it give?
**A.** 109%

**Q.** How did the cell viability turn out when `CC(C)=CCCC(C)(O)C1CCC2(C)C1C(O)CC1C3(C)CCC(OC4OC(CO)C(O)C(O)C4O)C(C)(C)C3CCC12C` [(20R)Ginsenoside Rh2] was run?
**A.** 96%

**Q.** With `c1cc2c(cc1[C@H]1OC[C@H]3[C@@H]1CO[C@H]3c1ccc3c(c1)OCO3)OCO2` [Asarinin] as the molecule, how does the cell viability read?
**A.** 103%
